Hit rate of the full screen: of about 69,000 compounds, about 1,000 (1.4%) showed an effect of 50% or more. What follows is part of a selection rich in strong results, with near analogues and random picks from the rest.
System: Leishmania donovani
Experiment: Leishmania intramacrophage assay
Assay type: functional, organism-based
Parameters: scale not given: in the data most compounds retested in dose-response had high values

## Cc1ccn(Cc2nc(C(C)OCC(C)C)no2)c(=O)c1 (configuration not stated)
30.3 µM, […]
  Percent Effect: 4.888%

## Cc1[nH]ccc1C(=O)N1CCC2(CC1)c1nc[nH]c1CCN2CC(C)C
30.3 µM, […]
  Percent Effect: 14.63%

## CN1CCC(NCC(O)c2cccc(OCc3ccccc3)c2)CC1 (configuration not stated)
30.3 µM, […]
  Percent Effect: 100.4%

## COc1cccc(C(O)CNC(=O)CC2CCCCC2)c1 (configuration not stated)
30.3 µM, […]
  Percent Effect: -1.709%

## c1ccc(COc2cccc(CNC3CCc4ncnn4C3)c2)cc1 (configuration not stated)
30 µM
  Percent Effect: -0.9201%

## OC(CNC1CCSCC1)c1cccc(OCc2ccccc2)c1 (configuration not stated)
30.3 µM, […]
  Percent Effect: 77.88%

## CCN1CCC(CC(=O)NCC(O)c2cccc(OC)c2)CC1 (configuration not stated)
30.3 µM, […]
  Percent Effect: 23.15%

## OC(CNC1CCOCC1)c1cccc(OCc2ccccc2)c1 (configuration not stated)
30.3 µM, […]
  Percent Effect: 10.21%

## CN(Cc1cnn(C)c1)C(=O)Cc1ccc2c(c1)OCCO2
30.3 µM, […]
  Percent Effect: 1.956%

## COCCCN(C)C1CCCN(Cc2noc(C)n2)C1 (configuration not stated)
30 µM, 30.03 µM
  Percent Effect: 26.31%

## Cc1nc(CN(C)C2CCN(Cc3cccc4c3OCCO4)C2)no1 (configuration not stated)
30 µM
  Percent Effect: 6.673%

## Cn1ccnc1CCNC(=O)NCCC1CCCCO1 (configuration not stated)
30.3 µM, […]
  Percent Effect: 11.89%

## O=C(C1CCOC1)N1C[C@H]2CN(c3ccccc3)C(=O)[C@H]2C1 (some centres not stated)
30.3 µM, […]
  Percent Effect: 6.072%

## CC1CCN(CCNC(=O)c2cncnc2C(C)C)CC1
30 µM, 30.03 µM
  Percent Effect: 11.52%

## Cc1ncncc1C(=O)NCCN1CCC(C)CC1
30.3 µM, […]
  Percent Effect: 57.89%

## CCc1ncncc1C(=O)NCCN1CCC(C)CC1
30 µM, 30.03 µM
  Percent Effect: 18.33%

## Cn1cnnc1C1CCCN(C(=O)NCCOc2ccccc2)C1 (configuration not stated)
30 µM, 30.03 µM
  Percent Effect: 2.584%

## CCc1nc(C2CCCN2C(=O)CCc2cscn2)no1 (configuration not stated)
30 µM
  Percent Effect: -30.43%

## Cc1cccc(CN(Cc2ccccn2)S(=O)(=O)N(C)C)c1
30.3 µM, […]
  Percent Effect: 9.457%

## Cc1cccc(CN(Cc2ccccn2)Cc2ncc(C(C)(C)C)o2)c1
30.3 µM, […]
  Percent Effect: 68.09%

## CCN(Cc1cccc(Cl)c1)Cc1ncc(C(C)(C)C)o1
30.3 µM, […]
  Percent Effect: 12.9%

## Cc1ccc(F)c(C(=O)N2C[C@@H](C(=O)O)[C@H](c3ccncc3)C2)c1Cl
30.3 µM, […]
  Percent Effect: 16.35%

## O=S1(=O)CCC(c2nc(-c3cccc(Br)c3)no2)C1 (configuration not stated)
30.3 µM, […]
  Percent Effect: 2.793%

## COCCN(Cc1cnn(C)c1)CC1CCOC1 (configuration not stated)
30.3 µM, […]
  Percent Effect: -5.95%

## COCCN(Cc1cnn(C)c1)CC1CCN(C(C)C)CC1
30.3 µM, […]
  Percent Effect: 53.86%

## COCCN(Cc1cnn(C)c1)Cc1ccc(C)o1
30.3 µM, […]
  Percent Effect: 22%

## c1ccc2c(N3CCCC3Cn3cccn3)ncnc2c1 (configuration not stated)
30 µM, 30.03 µM
  Percent Effect: 38.82%

## Cc1nccn1CC1CCCN1S(=O)(=O)Cc1ccccc1F (configuration not stated)
30 µM, 30.03 µM
  Percent Effect: 17.08%

## COCc1noc(-c2cc(Cl)c3c(c2)OCO3)n1
30.3 µM, […]
  Percent Effect: -15.75%

## O=C(CCn1c(=O)oc2ccccc21)NCC(O)c1ccc(F)c(F)c1 (configuration not stated)
30.3 µM, […]
  Percent Effect: 41.71%

## O=C(CCn1c(=O)oc2ccccc21)NCC(O)c1ccccc1 (configuration not stated)
30.3 µM, […]
  Percent Effect: 50.97%

## O=C(CCn1c(=O)oc2ccccc21)NCC(O)c1ccc(Cl)cc1 (configuration not stated)
30.3 µM, […]
  Percent Effect: 46.94%

## OC1=C2C(=Nc3n[nH]c(O)c3C2c2ccccc2Cl)CCC1 (configuration not stated)
30.3 µM, […]
  Percent Effect: 11.34%

## CN(C)c1cncc(C2CCN(CCO)CC2)n1
30 µM, 30.03 µM
  Percent Effect: 34.76%

## CCC(=O)N1Cc2nccn2CC(CN(C)Cc2cccnc2)C1.O=C(O)C(F)(F)F.O=C(O)C(F)(F)F (configuration not stated)
30 µM, 30.03 µM
  Percent Effect: 14.09%

## CN(Cc1cccnc1)CC1CN(C(N)=O)Cc2nccn2C1 (configuration not stated)
30.3 µM, […]
  Percent Effect: 59.79%

## COCC(=O)N1Cc2nccn2CC(CN(C)Cc2cccnc2)C1 (configuration not stated)
30.3 µM, […]
  Percent Effect: 24.51%

## NC(=O)CCn1cc(CNCCCc2ccccc2O)c2ccccc21
30.3 µM, […]
  Percent Effect: 30.89%

## Cc1ccsc1CNCC1CCCN1c1cccnn1 (configuration not stated)
30 µM
  Percent Effect: 29.66%

## CC(C)N1CCC2(CCCN(Cc3ccc(F)cc3)C2=O)C1 (configuration not stated)
30.3 µM, […]
  Percent Effect: 12.06%

## CCCc1cc(N2CCC(N[C@H]3CC[C@H](O)CC3)CC2)nc(C)n1
30.3 µM, […]
  Percent Effect: 8.442%

## Cc1nn(C)c2cn(CC(=O)N3CCN(c4ccccc4)CC3)nc12
30.3 µM, […]
  Percent Effect: 30.49%

## CN1CCN(c2ccc(Br)cc2NC(=O)c2ccco2)CC1
30.3 µM, […]
  Percent Effect: 53.58%

## CN1CCN(c2ccc(Cl)cc2NC(=O)c2ccco2)CC1
30.3 µM, […]
  Percent Effect: 18.57%

## CN1CCN(c2ccccc2NC(=O)c2ccco2)CC1
30.3 µM, […]
  Percent Effect: 13.32%

## Cc1ccc(C(=O)O)cc1-c1cccc2c1CCNC2
30.3 µM, […]
  Percent Effect: 17.04%

## O=C(c1ccnnc1)N1C[C@H](OCC2CC2)[C@H]2COC[C@H]21
30.3 µM, […]
  Percent Effect: 15.2%

## CCOc1ccc(Cl)c(C(=O)NC(C(N)=O)c2ccccc2)n1 (configuration not stated)
30.3 µM, […]
  Percent Effect: 28.97%

## Cc1cccc(CN2C(=O)CC[C@@H]3[C@H]2CCN3Cc2ccc(C)s2)n1.O=C(O)C(F)(F)F.O=C(O)C(F)(F)F
30 µM, 30.03 µM
  Percent Effect: 7.01%

## CN(C)S(=O)(=O)NC1CCCc2c1cnn2-c1ccc(C(C)(C)C)cc1 (configuration not stated)
30.3 µM, […]
  Percent Effect: 27.24%

## Cc1cc(C)cc(-n2ncc3c2CCCC3N)c1 (configuration not stated)
30.3 µM, […]
  Percent Effect: 79.9%

## CC(C)(C)c1ccc(-n2ncc3c2CCCC3N)cc1 (configuration not stated)
30.3 µM, […]
  Percent Effect: 27.02%

## NC1CCCc2c1cnn2-c1cc(F)cc(F)c1 (configuration not stated)
30.3 µM, […]
  Percent Effect: -4.914%

## Cc1ccc(-n2ncc(C(=O)N(C)C3CCN(C)CC3)c2N)cc1C
30.3 µM, […]
  Percent Effect: 14.5%

## Cc1ccc(-n2ncc3c2CCCC3N)cc1C (configuration not stated)
30.3 µM, […]
  Percent Effect: 72.93%

## O=C(O)C(F)(F)F.c1cnc(NCc2nnn3c2CN(Cc2ccsc2)CCC3)nc1
30.3 µM, […]
  Percent Effect: -35.49%

## Cc1ccc(OCCNc2cccc(C(=O)N3CCOCC3)c2)cc1
30.3 µM, […]
  Percent Effect: 19.35%

## CC(=O)NCc1cccc(-n2ccnc2-c2cccc(C(=O)O)c2)c1
30.3 µM, […]
  Percent Effect: -4.637%

## CC(C)C(NC(=O)c1ccccc1F)C(=O)Nc1cnn(C)c1 (configuration not stated)
30.3 µM, […]
  Percent Effect: 14.78%

## Cc1ccc(-c2cc(C(=O)NCCN3CCCS3(=O)=O)[nH]n2)cc1
30 µM
  Percent Effect: -10.89%

## CC(C)c1nc(C2CCCN(C(=O)CCCn3ccnc3)C2)no1 (configuration not stated)
30 µM
  Percent Effect: 30.47%

## NC(=O)C1CCCN1C1CCN(C(=O)c2ccc3c(c2)OCO3)CC1 (configuration not stated)
30.3 µM, […]
  Percent Effect: 5.65%

## COc1ccc(NCc2nc(=O)n(CCC(C)C)[nH]2)cc1
30 µM, 30.03 µM
  Percent Effect: 11.21%

## O=C(Cc1cccc(F)c1)NCCNCc1ccc2c(c1)CCO2
30 µM, 30.03 µM
  Percent Effect: 29.87%

## O=c1[nH]c2nc(NCC3CCCO3)ncc2c(=O)n1-c1ccc(F)cc1 (configuration not stated)
30.3 µM, […]
  Percent Effect: 51.53%

## O=c1[nH]c2nc(NC3CC3)ncc2c(=O)n1-c1ccc(F)cc1
30.3 µM, […]
  Percent Effect: 24.05%

## O=c1[nH]c2nc(NCC3CCCO3)ncc2c(=O)n1-c1cccc(F)c1 (configuration not stated)
30.3 µM, […]
  Percent Effect: 20.13%

Source: ChEMBL document CHEMBL3988442, “University of Dundee, Small-Polar-MMV Screening Library” (2021)
